Test results taken from PubChem BioAssay AID1159580 (chemical genetic matrix, 2015).
Where “and” joins values, the source holds several entries; their conditions need not be identical. Identical values can stand only once. The campaign covered roughly 5,500 compounds. About 2,000 (36%) were called active. Inconclusive results (about 18%) are left out. Rule as the data show it: active = normalized growth mostly below about 0.91 (no sharp cut-off); inconclusive = no clear call, values can overlap the other calls; inactive = mostly above about 0.92. This is one part of the list.

Assay: chemical genetic growth profiling, strain panel (AID 1159580);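 also: tested at 20 µM; growth read once vehicle control cultures reached saturation at 30 °C; 1 = growth at the plate median or of vehicle wells; lower values mean less growth of the strain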
Details: S. cerevisiae deletion strains, growth OD

Measured: normalized growth

CN1CCC(=C2c3ccccc3Sc3ccccc32)CC1
active: locus YBR021W, strain FUR4, stronger effect = lower value 0.775 | locus YDR137W, strain rgp1, stronger effect = lower value 1.2 [resistant] | locus YGR252W, strain gcn5, stronger effect = lower value 0.765
inactive: locus YAL013W, strain DEP1, stronger effect = lower value 0.994 | locus YAL021C, strain ccr4, stronger effect = lower value 0.936 | locus YAL026C, strain drs2, stronger effect = lower value 0.994 | locus YAL030W, strain snc1, stronger effect = lower value 1.03 | locus YBL061C, strain skt5, stronger effect = lower value 1.04 | locus YBR009C, strain hhf1, stronger effect = lower value 1.06 | locus YBR023C, strain chs3, stronger effect = lower value 1.02 | locus YBR171W, strain sec66, stronger effect = lower value 1.04 | locus YBR229C, strain ROT2, stronger effect = lower value 0.998 | locus YBR231C, strain swc5, stronger effect = lower value 1.05 | locus YBR279W, strain paf1, stronger effect = lower value 1.02 | locus YCL011C, strain gbp2, stronger effect = lower value 1.04 | locus YCL016C, strain dcc1, stronger effect = lower value 1.03 | locus YCL029C, strain bik1, stronger effect = lower value 1.05 | locus YCL061C, strain MRC1, stronger effect = lower value 1.04 | locus YCL069W, strain vba3, stronger effect = lower value 1.02 | locus YCR088W, strain abp1, stronger effect = lower value 1.03 | locus YDL005C, strain med2, stronger effect = lower value 1.05 | locus YDL035C, strain GPR1, stronger effect = lower value 0.951 | locus YDL040C, strain nat1, stronger effect = lower value 1.01 | locus YDL074C, strain BRE1, stronger effect = lower value 0.986 | locus YDL101C, strain DUN1, stronger effect = lower value 1.03 | locus YDL134C, strain PPH21, stronger effect = lower value 1.01 | locus YDL185W, strain tfp1, stronger effect = lower value 1.01 | locus YDL192W, strain arf1, stronger effect = lower value 1.01 | locus YDR001C, strain nth1, stronger effect = lower value 1.02 | locus YDR069C, strain doa4, stronger effect = lower value 1.02 | locus YDR101C, strain arx1, stronger effect = lower value 1.01 | locus YDR150W, strain NUM1, stronger effect = lower value 1.01 | locus YDR159W, strain sac3, stronger effect = lower value 1.07 | locus YDR162C, strain NBP2, stronger effect = lower value 1.01 | locus YDR195W, strain ref2 1.11 | locus YDR297W, strain sur2, stronger effect = lower value 1.03 | locus YDR318W, strain mcm21, stronger effect = lower value 1.01 | locus YDR334W, strain swr1, stronger effect = lower value 1.03 | locus YDR335W, strain msn5, stronger effect = lower value 1.02 | locus YDR388W, stronger effect = lower value 0.955 | locus YDR392W, strain spt3, stronger effect = lower value 0.982 | locus YDR502C, strain sam2, stronger effect = lower value 0.995 | locus YEL003W, strain gim4, stronger effect = lower value 1.03 | locus YEL037C, strain rad23, stronger effect = lower value 1.02 | locus YEL061C, strain CIN8 (second series), stronger effect = lower value 1.02 | locus YEL061C, strain CIN8, stronger effect = lower value 1.01 | locus YER015W, strain faa2, stronger effect = lower value 1.01 | locus YER016W, strain bim1, stronger effect = lower value 1.03 | locus YER110C, stronger effect = lower value 1.01 | locus YER111C, strain swi4, stronger effect = lower value 1.03 | locus YER155C, strain BEM2 (second series), stronger effect = lower value 1.03 | locus YER155C, strain BEM2, stronger effect = lower value 1.01 | locus YER167W, strain BCK2, stronger effect = lower value 1.01 | locus YFR010W, strain ubp6, stronger effect = lower value 0.999 | locus YGL078C, strain dbp3, stronger effect = lower value 1.01 | locus YGL086W, strain mad1, stronger effect = lower value 0.99 | locus YGL167C, strain pmr1, stronger effect = lower value 1.03 | locus YGL173C, strain kem1, stronger effect = lower value 1.04 | locus YGL227W, strain vid30, stronger effect = lower value 1.03 | locus YGL240W, strain doc1, stronger effect = lower value 1.06 | locus YGL248W, strain PDE1, stronger effect = lower value 1 | locus YGL253W, strain hxk2, stronger effect = lower value 1.01 | locus YGR078C, strain PAC10, stronger effect = lower value 0.977 | locus YGR135W, strain pre9, stronger effect = lower value 0.934 | locus YGR229C, strain SMI1, stronger effect = lower value 0.839 | locus YHR013C, strain ard1, stronger effect = lower value 0.934 | locus YHR027C, strain rpn1, stronger effect = lower value 1.02 | locus YHR030C, strain SLT2, stronger effect = lower value 1.01 and 0.969 | locus YHR079C, strain IRE1 (second series), stronger effect = lower value 1.02 | locus YHR079C, strain IRE1, stronger effect = lower value 0.986 | locus YHR094C, strain hxt1, stronger effect = lower value 1.01 | locus YHR129C, strain ARP1, stronger effect = lower value 1.01 | locus YHR142W, strain chs7, stronger effect = lower value 0.98 | locus YHR200W, strain rpn10, stronger effect = lower value 1.01 | locus YIL066C, strain RNR3, stronger effect = lower value 1.01 | locus YIL073C, strain SPO22, stronger effect = lower value 1.01 | locus YIL125W, strain kgd1, stronger effect = lower value 1 | locus YIR030C, strain dcg1, stronger effect = lower value 1.02 | locus YJL092W, strain hpr5, stronger effect = lower value 1.02 | locus YJL095W, strain BCK1 (second series), stronger effect = lower value 1.02 | locus YJL095W, strain BCK1, stronger effect = lower value 0.974 and 0.973 | locus YJL115W, strain asf1, stronger effect = lower value 1.02 | locus YJL129C, strain trk1, stronger effect = lower value 1.07 | locus YJL134W, strain LCB3, stronger effect = lower value 0.994 | locus YJL154C, strain vps35, stronger effect = lower value 1.01 | locus YJL164C, strain tpk1, stronger effect = lower value 1.02 | locus YJL166W, strain qcr8, stronger effect = lower value 1.03 | locus YJL168C, strain set2, stronger effect = lower value 1.01 | locus YJL187C, strain SWE1 (second series), stronger effect = lower value 1.02 | locus YJL187C, strain SWE1, stronger effect = lower value 1.02 | locus YJR043C, strain POL32, stronger effect = lower value 1.07 | locus YJR066W, strain TOR1, stronger effect = lower value 0.956
